Assay results from article PMC7819943, “Rice protein-binding microarrays: a tool to detect cis-acting elements near promoter regions in rice”.
The full ranking holds about 39,000 sequences; the median of “fluorescence intensity (a.u.)” is about 4,300, and the highest 2% start at about 39,000. This is one part of a sample in which the highest values are shown more often than they occur.

Each sequence was assayed against T1, OsSMF1 (Oryza sativa, UniProt Q6ZLB0 1-436) (assay: protein-binding microarray (RPBM); PBS, 2% BSA, 51.3 ng/ul salmon testes DNA, 50 uM zinc acetate, 200 nM TF, 25 C, 1 h; high values mean tight binding). Conditions: protein: recombinant; tags: N-terminal polyhistidine and DsRed monomer fusion (pET32a); chain copies: 2; label: CyDye5-dUTP incorporated in the synthesized complementary strand; 3' TTTTT single-stranded linker to array surface; dsDNA, one strand shown.
T1 sequence: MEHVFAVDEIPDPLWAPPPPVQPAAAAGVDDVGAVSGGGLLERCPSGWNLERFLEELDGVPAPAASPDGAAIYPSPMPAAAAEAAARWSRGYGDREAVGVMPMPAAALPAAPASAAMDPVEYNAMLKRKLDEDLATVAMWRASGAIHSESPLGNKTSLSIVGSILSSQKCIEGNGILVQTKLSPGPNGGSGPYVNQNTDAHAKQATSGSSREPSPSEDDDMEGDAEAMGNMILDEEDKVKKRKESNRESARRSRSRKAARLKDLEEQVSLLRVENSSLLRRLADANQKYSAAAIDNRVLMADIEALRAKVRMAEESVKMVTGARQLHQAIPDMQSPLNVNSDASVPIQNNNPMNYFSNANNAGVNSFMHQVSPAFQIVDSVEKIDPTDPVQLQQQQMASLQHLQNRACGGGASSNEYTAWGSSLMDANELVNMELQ
How it was run: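 Polyhistidine-tagged DsRed fusions of transcription factors, joined at the N-terminus, were expressed in E. coli BL21-CodonPlus and isolated on Ni–NTA. They were incubated at 200 nM for 1 h at 25 °C on a custom Agilent array, double-stranded and BSA-blocked, in PBS with 2% BSA, salmon testes DNA and 50 µM zinc acetate. The binding signal is per-feature fluorescence intensity (arbitrary units) read on an Axon 4000B scanner after washing.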

Row | Sequence | binding signal
1 | AGAGAGCAGTGGAGTGCTGTCAGCCGTTGGATGGCCATCCCGGAGTCACCTAGTGCAG | 3400 fluorescence intensity (a.u.)
2 | CGCCGCGAAGGCGCGAAGCCCCGTCACCGCGCGCGCGCGCCGGAGTCACCTAGTGCAG | 5540 fluorescence intensity (a.u.)
3 | GAGCGCTGCGTGCGCGCGCGTCCGCGGCCACGCCATCCGCCGGAGTCACCTAGTGCAG | 4600 fluorescence intensity (a.u.)
4 | AAAGCCAAACAAGTGTCCAAACGGCTAGGAGTCAACCTCGCGGAGTCACCTAGTGCAG | 41200 fluorescence intensity (a.u.)
5 | CTAGCCACTGAAGCATGGGTCATGATACAGCAGTTAATATCGGAGTCACCTAGTGCAG | 3440 fluorescence intensity (a.u.)
6 | AAGCTAGTACAAGATGCGAAATGTCGTCAGATTCAGAGATCGGAGTCACCTAGTGCAG | 3580 fluorescence intensity (a.u.)
7 | TTATATCGTTTTAATTTCAATTAAACTTTCAATTTTAGTGCGGAGTCACCTAGTGCAG | 48400 fluorescence intensity (a.u.)
8 | GCCGTGCCGTGCCGTGCCGGCCCGCGGGCTCGGCCAGCGGCGGAGTCACCTAGTGCAG | 30700 fluorescence intensity (a.u.)
9 | TCATCATCATCATCATTATTAAAGTAAATTTCAGAAAACTCGGAGTCACCTAGTGCAG | 21600 fluorescence intensity (a.u.)
10 | ACGTCTCCTCCTCCTCCACGTCAAACCACAATCCAACCAACGGAGTCACCTAGTGCAG | 5400 fluorescence intensity (a.u.)
11 | CCGTTGCCGCGCCGTGGACCGACAGCCACTGACGTCACCCCGGAGTCACCTAGTGCAG | 18600 fluorescence intensity (a.u.)
12 | CTTCATACTGCAGTATCTGAAAAGATGTCATTGTAAAGTTCGGAGTCACCTAGTGCAG | 3140 fluorescence intensity (a.u.)
13 | CAACACGCTCGATATCATCTAGTTAAACTAACCTAGTGTGCGGAGTCACCTAGTGCAG | 42700 fluorescence intensity (a.u.)
14 | TAGTAGATCTAGTATTTTATCTTTAGTCCATCTACCGAGCCGGAGTCACCTAGTGCAG | 28500 fluorescence intensity (a.u.)
15 | AATGTGACCACGTCATCCCCTTCTTTCCCTTTCCCCTCTTCGGAGTCACCTAGTGCAG | 33300 fluorescence intensity (a.u.)
16 | ATGATGCTGGATTGCTGGATACTGCATCAACATCATTAAGCGGAGTCACCTAGTGCAG | 44500 fluorescence intensity (a.u.)
17 | AAGGTTTGGAACATTCTGTTACCTATGAATACTGCACAGGCGGAGTCACCTAGTGCAG | 11700 fluorescence intensity (a.u.)
18 | CGTTGCGCACGTACAGCTCACGCTCAAGTCGTACACATTACGGAGTCACCTAGTGCAG | 3840 fluorescence intensity (a.u.)
19 | TTATTCATACATGTCACTGCCAGGCTGCTGTCTACTTCTTCGGAGTCACCTAGTGCAG | 4950 fluorescence intensity (a.u.)
20 | TAAATCGATCCTACGTCACATGACAGACTGGACCCTTGTCCGGAGTCACCTAGTGCAG | 10900 fluorescence intensity (a.u.)
21 | CGTTGGGCTCAAGGGGAGGGATATCTATCTAACAGTAACACGGAGTCACCTAGTGCAG | 4110 fluorescence intensity (a.u.)
22 | TAATTCCAAGCTTGTTTCACCGACCTGCCAAACTCGATTGCGGAGTCACCTAGTGCAG | 3270 fluorescence intensity (a.u.)
23 | TATGTTCATTTCCTTATTTGCCTCTCGTCATGTCTCTTGACGGAGTCACCTAGTGCAG | 3420 fluorescence intensity (a.u.)

Row | Sequence | binding signal
24 | GAGACCGTTCTGAATTTCTGAGACTGATACATATTTGATGCGGAGTCACCTAGTGCAG | 40300 fluorescence intensity (a.u.)
25 | ACAGGGTTGCCAAGCTCTTACTCAACCTAAACCACCAGAACGGAGTCACCTAGTGCAG | 3200 fluorescence intensity (a.u.)
26 | TTTTAGTATATTTATATACTTTGTGCAAGGTGACATGTACCGGAGTCACCTAGTGCAG | 3440 fluorescence intensity (a.u.)
27 | TCTCGCTTAATGTTTTCTTTACACATACGATGCTTTAGATCGGAGTCACCTAGTGCAG | 3790 fluorescence intensity (a.u.)
28 | CGGTCCGGGCGATTTGACCGGTCAAAAGGCGTGGCCACGACGGAGTCACCTAGTGCAG | 3850 fluorescence intensity (a.u.)
29 | GTCTGGAGAGCCAGAGGAGAGGAGTAGCGGACGCGGTGCCCGGAGTCACCTAGTGCAG | 26700 fluorescence intensity (a.u.)
30 | GAAGGAGAGGAGGAGAGGAGAGGAGAGAGGGAGGCAGCAGCGGAGTCACCTAGTGCAG | 3280 fluorescence intensity (a.u.)
31 | AACCGGGACTAAAGATCGTACCTTTAGTTACGATCTTTAGCGGAGTCACCTAGTGCAG | 28500 fluorescence intensity (a.u.)
32 | CCATAATCACACTTCAATAGTAGTACTACCACAATTGCATCGGAGTCACCTAGTGCAG | 45100 fluorescence intensity (a.u.)
33 | GTTTTGACCCGGTTTTGGTCTACGTGGCGCTGAGTCAGCGCGGAGTCACCTAGTGCAG | 29900 fluorescence intensity (a.u.)
34 | GAAGTGTCCATATTGAGTCATTTGTCCATTTGCCCAGGCACGGAGTCACCTAGTGCAG | 4960 fluorescence intensity (a.u.)
35 | CTCCACCACGAGTCACGAGTCACGACCACCTCTCCGGTCTCGGAGTCACCTAGTGCAG | 4170 fluorescence intensity (a.u.)
36 | GCATCGCCATCGCCGCGTGGTGGCGCACCATTCGCGTCACCGGAGTCACCTAGTGCAG | 5300 fluorescence intensity (a.u.)
37 | GTGGGCCATCTGACAGTGCATACAGGAACTTTCCCCTTCTCGGAGTCACCTAGTGCAG | 4930 fluorescence intensity (a.u.)
38 | AAATTCCACGTGCCACATATTTCGTTCATTTGAGTTTATTCGGAGTCACCTAGTGCAG | 8820 fluorescence intensity (a.u.)
39 | GATCAATCATCCTTGTTCACAAGGCTGCCTGACATGGATGCGGAGTCACCTAGTGCAG | 3730 fluorescence intensity (a.u.)
40 | GGGCGGCGACGACGGTCACGGCGGACAAGGGCGGCGGCAACGGAGTCACCTAGTGCAG | 3160 fluorescence intensity (a.u.)
41 | GCCGCGCCGTCCTGTGTGTGCGTGGCGCCAATGCATGCTACGGAGTCACCTAGTGCAG | 3590 fluorescence intensity (a.u.)
42 | TCCTTCAAGAATCCTATACTTCTTAAATCAGGAACATAATCGGAGTCACCTAGTGCAG | 8910 fluorescence intensity (a.u.)
43 | AACGACGGCGAATTCTACCTCCCCGGGTATCTGGACCTCGCGGAGTCACCTAGTGCAG | 42900 fluorescence intensity (a.u.)
44 | TTCTTTCGTTAGTTCACCAAAGATGGGCATTTTACTAAGACGGAGTCACCTAGTGCAG | 65000 fluorescence intensity (a.u.)
45 | CCTTTCCGATTACGTGTTGGACCTTGACCCTAGGCCATATCGGAGTCACCTAGTGCAG | 49700 fluorescence intensity (a.u.)
46 | ACCTTCATTGGATCTGCCTCCCTGCAAGCCTCTGCCTCAACGGAGTCACCTAGTGCAG | 43300 fluorescence intensity (a.u.)
